Assay results: PubChem BioAssay AID1159580 (chemical genetic matrix, 2015)
Where “and” joins values, the source holds several entries; their conditions need not be identical. Identical values can stand only once. Out of some 5,500 compounds screened, about 2,000 (36%) were called active. Roughly 18% stayed inconclusive and do not appear here. Cut-off read from the data, not from the text of the source: active = normalized growth mostly below about 0.91 (no sharp cut-off); inconclusive = no clear call, values can overlap the other calls; inactive = mostly above about 0.92. Some of the results follow.

Test: chemical genetic growth profiling, strain panel (AID 1159580);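 note: tested at 20 µM; growth read once vehicle control cultures reached saturation at 30 °C; 1 = growth at the plate median or of vehicle wells; lower values mean less growth of the strain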
Conditions: S. cerevisiae deletion strains, growth OD

Measured: normalized growth

COc1ccc(C(=O)c2ccccc2O)c(O)c1
0.676 (active) and 0.932 (inactive): locus YJL095W, strain BCK1, stronger effect = lower value
inactive: locus YAL013W, strain DEP1, stronger effect = lower value 0.91 | locus YAL021C, strain ccr4, stronger effect = lower value 0.992 | locus YBR229C, strain ROT2, stronger effect = lower value 0.95 | locus YCL029C, strain bik1, stronger effect = lower value 0.929 | locus YDL005C, strain med2, stronger effect = lower value 0.918 | locus YDL035C, strain GPR1, stronger effect = lower value 0.962 | locus YDL074C, strain BRE1, stronger effect = lower value 0.845 | locus YDL101C, strain DUN1, stronger effect = lower value 0.944 | locus YDL134C, strain PPH21, stronger effect = lower value 0.933 | locus YDL185W, strain tfp1, stronger effect = lower value 0.921 | locus YDR069C, strain doa4, stronger effect = lower value 0.912 | locus YDR101C, strain arx1, stronger effect = lower value 0.949 | locus YDR150W, strain NUM1, stronger effect = lower value 0.961 | locus YDR162C, strain NBP2, stronger effect = lower value 0.926 | locus YEL061C, strain CIN8, stronger effect = lower value 0.952 | locus YER110C, stronger effect = lower value 0.913 | locus YER155C, strain BEM2, stronger effect = lower value 0.949 | locus YER167W, strain BCK2, stronger effect = lower value 0.951 | locus YFR010W, strain ubp6, stronger effect = lower value 0.902 | locus YGL078C, strain dbp3, stronger effect = lower value 0.947 | locus YGL086W, strain mad1, stronger effect = lower value 0.932 | locus YGR078C, strain PAC10, stronger effect = lower value 0.903 | locus YGR229C, strain SMI1, stronger effect = lower value 0.894 | locus YHR030C, strain SLT2, stronger effect = lower value 0.922 and 0.947 | locus YHR079C, strain IRE1 (second series), stronger effect = lower value 0.932 | locus YHR079C, strain IRE1, stronger effect = lower value 0.957 | locus YHR094C, strain hxt1, stronger effect = lower value 0.933 | locus YHR129C, strain ARP1, stronger effect = lower value 0.949 | locus YHR200W, strain rpn10, stronger effect = lower value 0.937 | locus YIL066C, strain RNR3, stronger effect = lower value 0.946 | locus YIL073C, strain SPO22, stronger effect = lower value 0.84 | locus YIL125W, strain kgd1, stronger effect = lower value 0.943 | locus YJL115W, strain asf1, stronger effect = lower value 0.91 | locus YJL134W, strain LCB3, stronger effect = lower value 0.953 | locus YJL168C, strain set2, stronger effect = lower value 0.938 | locus YJL187C, strain SWE1 (second series), stronger effect = lower value 0.896 | locus YJR043C, strain POL32, stronger effect = lower value 0.976
active: locus YAL026C, strain drs2, stronger effect = lower value 0.815 | locus YAL030W, strain snc1, stronger effect = lower value 0.894 | locus YBL061C, strain skt5, stronger effect = lower value 0.818 | locus YBR009C, strain hhf1, stronger effect = lower value 0.806 | locus YBR021W, strain FUR4, stronger effect = lower value 0.817 | locus YBR023C, strain chs3, stronger effect = lower value 0.867 | locus YBR171W, strain sec66, stronger effect = lower value 0.823 | locus YBR231C, strain swc5, stronger effect = lower value 0.887 | locus YBR279W, strain paf1, stronger effect = lower value 0.902 | locus YCL011C, strain gbp2, stronger effect = lower value 0.876 | locus YCL016C, strain dcc1, stronger effect = lower value 0.905 | locus YCL061C, strain MRC1, stronger effect = lower value 0.888 | locus YCL069W, strain vba3, stronger effect = lower value 0.869 | locus YCR088W, strain abp1, stronger effect = lower value 0.888 | locus YDL040C, strain nat1, stronger effect = lower value 0.893 | locus YDL192W, strain arf1, stronger effect = lower value 0.915 | locus YDR001C, strain nth1, stronger effect = lower value 0.888 | locus YDR137W, strain rgp1, stronger effect = lower value 0.43 | locus YDR159W, strain sac3, stronger effect = lower value 0.757 | locus YDR195W, strain ref2 1.2 [resistant] | locus YDR297W, strain sur2, stronger effect = lower value 0.878 | locus YDR318W, strain mcm21, stronger effect = lower value 0.91 | locus YDR334W, strain swr1, stronger effect = lower value 0.89 | locus YDR335W, strain msn5, stronger effect = lower value 0.889 | locus YDR388W, stronger effect = lower value 0.92 | locus YDR392W, strain spt3, stronger effect = lower value 0.417 | locus YDR502C, strain sam2, stronger effect = lower value 0.871 | locus YEL003W, strain gim4, stronger effect = lower value 0.83 | locus YEL037C, strain rad23, stronger effect = lower value 0.874 | locus YEL061C, strain CIN8 (second series), stronger effect = lower value 0.874 | locus YER015W, strain faa2, stronger effect = lower value 0.876 | locus YER016W, strain bim1, stronger effect = lower value 0.883 | locus YER111C, strain swi4, stronger effect = lower value 0.885 | locus YER155C, strain BEM2 (second series), stronger effect = lower value 0.444 | locus YGL167C, strain pmr1, stronger effect = lower value 0.843 | locus YGL173C, strain kem1, stronger effect = lower value 0.817 | locus YGL227W, strain vid30, stronger effect = lower value 0.879 | locus YGL240W, strain doc1, stronger effect = lower value 0.734 | locus YGL248W, strain PDE1, stronger effect = lower value 0.876 | locus YGL253W, strain hxk2, stronger effect = lower value 0.799 | locus YGR135W, strain pre9, stronger effect = lower value 0.822 | locus YGR252W, strain gcn5, stronger effect = lower value 0.751 | locus YHR013C, strain ard1, stronger effect = lower value 0.725 | locus YHR027C, strain rpn1, stronger effect = lower value 0.883 | locus YHR142W, strain chs7, stronger effect = lower value 0.722 | locus YIR030C, strain dcg1, stronger effect = lower value 0.918 | locus YJL092W, strain hpr5, stronger effect = lower value 0.876 | locus YJL095W, strain BCK1 (second series), stronger effect = lower value 0.727 | locus YJL129C, strain trk1, stronger effect = lower value 0.8 | locus YJL154C, strain vps35, stronger effect = lower value 0.884 | locus YJL164C, strain tpk1, stronger effect = lower value 0.798 | locus YJL166W, strain qcr8, stronger effect = lower value 0.881 | locus YJL187C, strain SWE1, stronger effect = lower value 0.88
